Compound activity deposited in PubChem BioAssay by National Center for Advancing Translational Sciences (NCATS).
The list is not random: actives were taken first. Their share in the collection is about 7.5%.
FLuc counter – firefly luciferase modulation, counter-screen for miR-21 project; P08659; purified FLuc, Km substrates, luminescence inhibition; Potency, µM (top dose mostly 57.5 µM), for inactives: at the highest dose activity change, negative = inhibition, hits mostly inhibitors; 6.9% of 360,000 active;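 further: plate controls were vehicle for no effect and reference inhibitor for full effect; nearly all actives have a fitted effect of over 55% in size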
Target sequence (P08659 whole entry, looked up): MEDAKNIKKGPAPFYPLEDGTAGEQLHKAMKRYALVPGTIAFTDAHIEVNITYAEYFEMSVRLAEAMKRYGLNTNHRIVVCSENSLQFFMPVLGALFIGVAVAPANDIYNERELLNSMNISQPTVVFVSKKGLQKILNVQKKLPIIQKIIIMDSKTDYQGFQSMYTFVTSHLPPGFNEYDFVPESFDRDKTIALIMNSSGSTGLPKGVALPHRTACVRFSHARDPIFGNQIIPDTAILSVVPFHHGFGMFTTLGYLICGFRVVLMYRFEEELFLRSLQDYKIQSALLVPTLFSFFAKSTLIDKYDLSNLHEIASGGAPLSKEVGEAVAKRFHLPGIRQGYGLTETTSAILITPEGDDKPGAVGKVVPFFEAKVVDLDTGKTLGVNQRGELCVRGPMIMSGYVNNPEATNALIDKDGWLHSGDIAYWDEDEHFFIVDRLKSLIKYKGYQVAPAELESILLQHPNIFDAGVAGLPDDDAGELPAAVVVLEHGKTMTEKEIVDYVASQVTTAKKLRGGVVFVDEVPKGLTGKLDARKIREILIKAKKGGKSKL
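Biochemical qHTS of compounds, final roughly 60 µM downward over six points, against 10 nM purified firefly luciferase using Km concentrations of substrates (10 uM D-luciferin, 10 uM ATP) in Tris acetate pH 7.5 buffer; luminescence output.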
ELG1 genotoxic – genotoxicity induction in ELG1-luciferase HEK293T cells; 1.3% of 330,000 active; AID 504466; Potency, µM (series often up to 46 µM), for the others: at the highest dose activity change, positive = activation, usual class: activators; HEK293T ELG1-luciferase reporter, luminescence, 16 h; further: % of control where 0% means no effect; nearly all actives have a fitted effect of over 60% in size
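16 hr compound incubation (37 °C, 5% CO2) of HEK293T cells carrying luciferase-tagged ELG1; luciferase then measured by ONE-Glo luminescence after 30 min at RT.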
SMN2 splice up – increases expression of the SMN2 splice variant | HEK293 SMN2-luciferase splicing reporter, luminescence, 30-36 h | Potency, µM (series often up to 46.1 µM), for inactives: at the highest dose activity change, positive = activation, hits mostly activators | 2.8% of 210,000 active; further: % of control where 0% means no effect; nearly all actives have a fitted effect of over 55% in size
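HEK293 cells carry an SMN2 […]–luciferase reporter in which exon 7 inclusion puts luciferase in frame. Cells were plated 10-12 h before compound addition, then incubated 30-36 h at 37C. ONE-Glo luminescence was read; sodium butyrate at 4.5 mM final served as control.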
Rab9 promoter act – activates the Rab9 promoter; Huh7 Rab9 promoter-luciferase reporter, luminescence, 24 h; Potency, µM (top dose mostly 9.22 µM), for the others: at the top dose activation, negative = inhibition, usual class: activators; 2.8% of 320,000 active; AID 485297; further: % of control where 0% means no effect; nearly all actives have a fitted effect of over 60% in size
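Measured in stably transfected Huh7 cells bearing a Rab9 promoter–luciferase construct: 24 h compound treatment at 37 °C, followed by luminescence detection.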
NPC1 prom act – activators of NPC1 promoter | 2.4% of 320,000 active | Potency, µM (series often up to 9.22 µM), for the others: top-dose activation, most hits filed as activators | Huh7 NPC1 promoter luciferase reporter, 24 h; further: % of control where 0% means no effect; nearly all actives have a fitted effect of over 60% in size
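Readout is luciferase luminescence, reflecting NPC1 promoter activation in stably transfected Huh7 cells after 24 h compound exposure at 37 °C in reduced-serum medium with 10% FBS.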
Starred values were filed as active, the others as inactive; ? = inconclusive; . = no result given; [ ] = another dose, or the depositor's remark. The call rests on the fitted dose curve; in most records, active means well fitted curve in the direction sought with a large enough effect; inconclusive means small, poorly fitted or top-dose-only effect, or another doubt; inactive means no such curve, though single readings can be large; an effect the other way counts as inactive or inconclusive. Potency means the concentration at half of the fitted maximal effect.

SMILES	FLuc counter	ELG1 genotoxic	SMN2 splice up	Rab9 promoter act	NPC1 prom act
COc1cccc(C(=O)/C=C/Nc2ccc(S(=O)(=O)Nc3onc(C)c3C)cc2)c1	15µM*	13%	14%	12%	0%
N#Cc1cnc2sc3ccccc3n2c1=N	24µM*	14µM*	17%	?	24%
O=C(NC(=S)Nc1nc2c(s1)CCCC2)c1ccccc1	3.4µM*	5.2µM*	2µM*	?	4µM*
CSc1ccccc1NC(=O)Nc1cccc(Cl)c1Cl	2%	2%	12%	1%	0%
CCc1ccc(-c2nc3ccc(Br)cc3c(C(=O)O)c2C)s1	21µM*	-4%	?	1%	-2%
O=C(Nc1ccc2c(c1)CCCN2C(=O)c1ccco1)c1cc([N+](=O)[O-])ccc1Cl	4%	-40%	.	-1%	0%
Fc1ccc2nc(Nc3nc4cc5c(cc4s3)OCO5)sc2c1	6µM*	13µM*	11µM*	2µM*	2.5µM*
Cc1ccc2nc(C(O)C(O)c3nc4ccc(C)cc4[nH]3)[nH]c2c1 (stereo unspecified)	11µM*	?	-8%	19%	8%
COc1ccc(NC(C)=O)cc1S(=O)(=O)Nc1ccccc1C(=O)NCCc1ccccc1	17µM*	?	.	2µM*	2.2µM*
Cc1ccc(-c2ccc(NC(=O)C3C4C=CC(C4)C3C(=O)O)cc2)o1 (stereo unspecified)	15µM*	15%	-28%	3.2µM*	3.5µM*
C[C@H]1NC(=O)NC1=O	.	.	6%[20.6 µM]	.	.
Cn1cc(C(=O)C(=O)N2CCc3ccccc32)c2ccccc21	1%	?	.	2.8µM*	3.2µM*
COc1ccc(OCc2cc(C(=O)N(C)Cc3cc(C)no3)no2)c(Cl)c1	6µM*	?	.	4µM*	2.8µM*
O=C1c2ccccc2NC2(CCCCC2)N1c1ccc(O)cc1	?	?	8.9µM*	19%	16%
CCOC(=O)CCCNC(=O)N1CCc2nc(COc3ccccc3)c3c(c2C1)CO[C@@H](C)C3	.	.	-3%[9.22 µM]	.	.
O=S1(=O)CCOCCCN1Cc1ccccc1Br	1%	-3%	.	-5%	-1%
Cc1ccc(-c2cc(C(=O)N3CC(C)OC(C)C3)c3ccccc3n2)o1 (stereo unspecified)	11µM*	9%	.	-1%	-1%
Cc1noc(C)c1C(=O)N1CCC[C@@]2(CCN(C(=O)NC(C)C)C2)C1	.	.	-2%	.	.
O=C(CS(=O)(=O)c1ccccc1)c1cc2cc(F)ccc2oc1=O	1.9µM*	3%	.	-1%	12%
CC(C)(C)c1ccc(C(=O)O/N=C(\N)c2ccccc2)cc1	0.76µM*	?	.	-12%	-16%
O=C(CCC(=O)c1cccs1)NC(c1ccccc1)c1ccccc1	0%	1%	-9%	-2%	-1%
CCOc1ccc(Oc2nc(NCC(C)C)nc(OC)n2)nn1	1%	?	23%	-1%	-1%
CCCCc1nnc(NC(=O)c2oc3ccccc3c2C)s1	?	7%	.	27%	?
O=C(N[C@H]1/C=C\[C@@H](O)CCCC1)OCc1ccccc1	.	15µM*	.	.	.
CC1=NOC(=O)/C1=C/c1ccc(N(C)C)cc1	7.6µM*	6%	.	1%	-1%
SMILES	FLuc counter	ELG1 genotoxic	SMN2 splice up	Rab9 promoter act	NPC1 prom act
O=C(Nc1ccc2nc3n(c(=O)c2c1)CCCCC3)c1ccccn1	7.6µM*	?	3.2µM*	1.1µM*	1.6µM*
C/C=C\C=C\C(=O)N1CC2(CC(c3cccc(NC(=O)CC(c4ccccc4)c4ccccc4)c3)=NO2)C[C@H]1C(N)=O (stereo partly specified)	-20%	-7%	.	-8%	-5%
O=C(Cc1ccccc1)Nc1cccc(-c2nnc(-c3ccco3)o2)c1	-17%	0%	7%	5%	0%
CCc1ccc(NC(=S)N2CCC(NC(=O)c3ccccc3)CC2)cc1	1%	-4%	.	-1%	2%
O=C(COC(=O)c1cccnc1Cl)c1ccc2c(c1)OCCO2	0.11µM*	-3%	-1%	4.5µM*	24%
COc1ccc(NC(=O)NNC(=O)C(C)Oc2ccc3ccccc3c2)cc1 (stereo unspecified)	-3%	-1%	.	0%	-3%
CCC(C)NC(=O)C(=O)Nc1c2c(nn1-c1ccccc1)CS(=O)(=O)C2 (stereo unspecified)	-5%	.	.	.	.
Nc1nc2c(c(=O)[nH]1)N(C=O)C(CNc1ccc(C(=O)NC(CCC(=O)O)C(=O)O)cc1)CN2 (stereo unspecified)	.	.	-8%	.	.
O=C(NCc1ccc(Cl)cc1)[C@@H]1CCCN1S(=O)(=O)c1ccc(Cl)cc1	.	-6%	.	.	.
Oc1ccccc1/C=N/N1CCN(c2ccccn2)CC1	13µM*	?	.	2.8µM*	?
CCOC(=O)Cc1csc(NC(=O)Nc2ccc(F)cc2)n1	11µM*	-10%	.	-1%	4%
c1ccc2c(c1)Nc1cc3ccccc3cc1S2	-27%	10%	.	3.5µM*	3.2µM*
CCN(c1cccc(C)c1)S(=O)(=O)c1ccc2c(c1)N(C(C)=O)CCS2	-1%	-2%	.	-1%	-6%
CCOC(=O)c1cc(C)sc1NC(=O)CN1CCN(C(=O)C2CCCO2)CC1 (stereo unspecified)	1%	-10%	.	6%	-3%
COc1ccc(/C=N/NC(=O)c2sccc2OCc2ccc(F)cc2)cc1OC	13µM*	0%	-11%	-1%	-8%
Cc1ccc(-c2csc(NC(=O)/C=C/c3ccco3)c2C(=O)O)cc1	6µM*	?	11µM*	1.8µM*	3.2µM*
Cc1ccc(N2CC(NC(=O)c3ccc(S(=O)(=O)N(C)C)cc3)CC2=O)cc1C (stereo unspecified)	-5%	.	.	.	.
Nc1nnc(-c2ccc(Cl)cc2)o1	?	3%	.	3%	4%
C/C=C(/C)C#N	.	.	-37%	.	.
O=c1c2c(nc3cc(-c4ccc(Cl)cc4)[nH]n13)CCS2	2.1µM*	?	13µM*	?	3.5µM*
CCOc1ccccc1N1CCN(C(=O)CCNS(=O)(=O)c2ccccc2F)CC1	0%	-3%	.	-4%	-1%
C=CCNC(=O)COC(=O)c1c2c(nc3ccccc13)CCC2	-2%	-21%	.	-1%	0%
CCOc1ccc(-n2nc3ccc(N)cc3n2)cc1	0.76µM*	?	.	14%	?
COc1ccccc1CCNC(=O)C(=O)NCC1OCCN1S(=O)(=O)c1ccc([N+](=O)[O-])cc1 (stereo unspecified)	-2%	-3%[9.26 µM]	.	0%	0%
COc1ccc(/C=N/NC(=O)c2ccc3nc[nH]c3c2)c(OC)c1	17µM*	-1%	.	-2%	-11%
SMILES	FLuc counter	ELG1 genotoxic	SMN2 splice up	Rab9 promoter act	NPC1 prom act
Nc1ccc(C(=O)N/N=C/c2ccccc2)cc1	11µM*	?	?	3.2µM*	?
Cc1cc(C)c2[nH]c(C(=O)Nc3ccc4c(c3)OCO4)cc2c1	12µM*	1%	.	?	?
O=C(O)c1csc(-c2ccc(Cl)cc2)n1	-20%	1%	10%	1%	3%
CNC(=O)COc1ccc(C=O)cc1OC	0%	3%	-35%	-8%	-1%
C=CCn1c(SCC(=O)NCC)nnc1-c1cc2c(s1)CCC(CC)C2 (stereo unspecified)	12µM*	?	?	22%	5%
COc1cccc(/C=N/n2cnc3cc(C)c(C)cc32)c1OC	12µM*	16%	.	20%	?
Cc1cc2c([nH]c3ccccc32)c2c1OC(C)(C)C=C2	11µM*	?	.	3.2µM*	3.2µM*
